Results as given in PubChem BioAssay AID1259341 (Broad Institute, 2017).

The compounds below were run against Caspase recruitment domain-containing protein 9 (Homo sapiens) + E3 ubiquitin-protein ligase TRIM62 (Homo sapiens) (UniProt Q9H257+Q9BVG3) (assay: disruptors of CARD9-TRIM62 binding, primary screen, cell lysate, HEK293FT lysates, Luminex bead ELISA (AID 1259341;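 further: PE anti-Flag signal of Flag-CARD9 captured by myc-TRIM62 beads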)). Details: PE fluorescence, active compounds read low, concentration not given here;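 active means activity change under -35% in any replicate well, with more than 20 beads read in that well; inactive means the rest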.
Caspase recruitment domain-containing protein 9 (Homo sapiens) + E3 ubiquitin-protein ligase TRIM62 (Homo sapiens), sequence (Q9BVG3 whole entry, looked up, the tested form may be a part): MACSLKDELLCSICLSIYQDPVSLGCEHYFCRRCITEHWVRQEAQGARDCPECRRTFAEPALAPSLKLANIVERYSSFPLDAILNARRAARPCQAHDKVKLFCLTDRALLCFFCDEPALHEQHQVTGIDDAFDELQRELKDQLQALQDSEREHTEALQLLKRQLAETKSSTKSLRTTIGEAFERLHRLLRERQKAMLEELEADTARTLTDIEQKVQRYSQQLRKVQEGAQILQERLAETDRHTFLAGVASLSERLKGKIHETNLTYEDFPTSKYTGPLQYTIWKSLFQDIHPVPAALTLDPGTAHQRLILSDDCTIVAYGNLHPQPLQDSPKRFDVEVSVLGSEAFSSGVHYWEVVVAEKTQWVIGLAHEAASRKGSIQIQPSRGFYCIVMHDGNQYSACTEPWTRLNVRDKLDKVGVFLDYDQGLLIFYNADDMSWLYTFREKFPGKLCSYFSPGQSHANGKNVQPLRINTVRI
Caspase recruitment domain-containing protein 9 (Homo sapiens) + E3 ubiquitin-protein ligase TRIM62 (Homo sapiens), sequence (Q9H257 whole entry, looked up, the tested form may be a part): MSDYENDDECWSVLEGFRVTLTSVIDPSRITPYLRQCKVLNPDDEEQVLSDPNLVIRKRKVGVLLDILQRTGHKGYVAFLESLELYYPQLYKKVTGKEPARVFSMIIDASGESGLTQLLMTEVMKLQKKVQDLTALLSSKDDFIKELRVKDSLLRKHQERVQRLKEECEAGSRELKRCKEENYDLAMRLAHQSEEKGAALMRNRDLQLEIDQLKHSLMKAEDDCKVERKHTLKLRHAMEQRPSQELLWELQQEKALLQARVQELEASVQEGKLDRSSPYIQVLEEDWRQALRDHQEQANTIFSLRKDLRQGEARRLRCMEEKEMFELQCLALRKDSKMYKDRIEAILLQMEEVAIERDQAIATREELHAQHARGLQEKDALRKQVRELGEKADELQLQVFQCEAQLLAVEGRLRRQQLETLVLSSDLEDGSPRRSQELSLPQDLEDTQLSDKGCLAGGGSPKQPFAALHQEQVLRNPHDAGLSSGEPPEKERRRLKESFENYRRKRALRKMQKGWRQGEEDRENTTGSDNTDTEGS

Activity change, negative = inhibition, inactive:
O=C(CCc1nc(-c2ccccc2)no1)NCC1CNCCOC1 (stereo unspecified) 18.6%
COCC(=O)N1CCCC2(CCN(CCN3CCCC3)C2=O)C1 (stereo unspecified) -5.85%
COc1ccc(-c2nc(SCC(=O)N3CCN(c4ccccc4OC)CC3)n[nH]2)cc1 23.5%
O=C(O)CCc1ccc(-c2cccs2)n1NC(=O)c1ccco1 1.63%
CC(C)=CCC(C#N)(CC=C(C)C)C(=O)O 8.02%
Cc1noc(CN(C)C(=O)c2cc(-c3ccco3)nc3c(C)c(Cl)ccc23)n1 -1.57%
CC(CCc1ccco1)N(C)S(=O)(=O)c1ccc2[nH]c(=O)ccc2c1 (stereo unspecified) 3.38%
O=C(O)C1Oc2cc3ccccc3cc2O1 -13.6%
CCCN1CCCn2nc(CNC(=O)[C@@H](N)Cc3ccc(O)cc3)cc2C1 -26.6%
Cc1ccc(Nc2nc(C(=O)Nc3ccc(Br)cc3)nc3ccccc23)cc1 4.69%
O=c1oc(-c2ccccc2)nc2sc3c(c12)CCC3 0.684%
O=C(N/N=C/C=C/c1ccco1)c1cncc(Br)c1 -8.78%
Cc1ccc(C)n1NC(=O)c1ccccc1O 1.19%
O=C(Nc1ccc2oc(-c3ccncc3)nc2c1)c1ccc2c(c1)OCO2 -8.29%
c1coc(-c2cn3ccc4ccccc4c3n2)c1 -1.55%
O=C(Nc1ccc2c(c1)nc1n2CCN(C2CCCCC2)C1)c1ccco1 -2.69%
COc1cc(N)c(Cc2nccc3cc(OC)c(OC)cc23)cc1OC 1.93%
O=C(Cc1ccc(S(=O)(=O)N2CCOCC2)s1)Nc1nc2c(s1)CCCC2 -0.777%
O=[N+]([O-])c1ccc2cc[nH]c2c1 7.88%
COc1ccc(-c2ccc(CCC(=O)O)o2)cc1 -0.268%
O=S(=O)(c1ccc(F)cc1)N1CN(Cc2ccco2)c2nc3ccccc3nc21 26.6%
Cc1cc(C(=O)NCc2ccco2)on1 -1%
Cc1ccc(-c2nnc(-c3nc(Nc4nc5ccccc5s4)c4ccccc4n3)o2)cc1 -10.3%
O=C(O)C(c1ccccc1)C(c1ccccc1)c1ccccc1 (stereo unspecified) 6.86%
O=C(O)c1cc(-c2ccco2)nc2ccccc12 15.8%
Cc1cccc2nc(CSCc3ccco3)cn12 -4.69%
O=c1oc(/C=C/c2ccc([N+](=O)[O-])s2)nc2ccccc12 -7%
Cc1nc2ccccc2nc1CSCc1ccco1 1.2%
Nc1cc2c(cc1O)CCCC2 -4.6%
NC(=O)C1(N2CCCCC2)CCN(c2ncc(NC(=O)c3ccc(F)cc3)cc2C(=O)O)CC1 -19.3%
O=C(COC(=O)c1ccc(F)cc1F)Nc1ncccn1 -18.2%
Cc1ccsc1[C@@H]1CCN(Cc2ccc(-c3ccn[nH]3)o2)C[C@H]1O 0.0372%
Cc1ccc2c(c1)C(N1CCCC1=O)CC(c1ccco1)N2 (stereo unspecified) 5.12%
CCSCCNC(=O)c1cncc(Br)c1 0.232%
O=[N+]([O-])c1ccc2nn(Cc3ccccc3)cc2c1 16.2%
O=C(NCc1ccco1)c1c2c(nc3ccccc13)CCC2 -3.42%
